From PubChem BioAssay (NCATS)
Calls of active or inactive are those of the source. The call rests on the fitted dose curve; in most records, active means well fitted curve in the direction sought with a large enough effect; inactive means no such curve, though single readings can be large or run the other way.

Molecular target: Alpha-galactosidase (Coffea arabica) (UniProt Q42656)
Assay: Counterscreen for Glucocerebrosidase Inhibitors: qHTS Assay for Coffee Bean alpha-Galactosidase at pH 5.9 (AID 998)
Settings: coffee bean alpha-galactosidase enzyme assay; series mostly up to 76.9 µM
Procedure, shortened: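 Compounds were titrated from 0.7 nM to 77 uM against green coffee bean alpha-galactosidase (2 nM) using 80 uM fluorogenic 4-methylumbelliferyl substrate. After 20 min at room temperature, reactions were stopped at pH 10 and read by fluorescence.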

Alpha-galactosidase (Coffea arabica), sequence (Q42656 whole entry, looked up): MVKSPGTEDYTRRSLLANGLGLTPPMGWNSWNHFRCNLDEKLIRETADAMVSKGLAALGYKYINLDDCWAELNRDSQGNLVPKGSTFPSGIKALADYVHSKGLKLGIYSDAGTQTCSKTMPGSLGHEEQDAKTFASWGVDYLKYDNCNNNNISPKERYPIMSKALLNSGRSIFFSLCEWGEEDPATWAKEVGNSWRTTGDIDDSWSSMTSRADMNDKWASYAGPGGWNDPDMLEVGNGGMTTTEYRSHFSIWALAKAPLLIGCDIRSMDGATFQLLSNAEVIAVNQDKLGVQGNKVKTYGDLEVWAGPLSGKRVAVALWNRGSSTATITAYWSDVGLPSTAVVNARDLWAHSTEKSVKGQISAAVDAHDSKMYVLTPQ

Structure (SMILES) | outcome
Nc1nc2ccc(OC(F)(F)F)cc2s1 | inactive
CCN1CCC[C@H]1CNC(=O)c1cc(S(N)(=O)=O)ccc1OC | inactive
CC(C)Cc1ccc(C(C)C(=O)O)cc1 (stereo not drawn) | inactive
CCN(CC)C(=O)c1ccc(O)c(OC)c1 | inactive
CN1[C@@H]2CC[C@H]1CC(OC(c1ccccc1)c1ccccc1)C2 (stereo partly drawn) | inactive
Cc1nc2ccccn2c(=O)c1CCN1CCC(C(=O)c2ccc(F)cc2)CC1 | inactive
NC(N)=Nc1nc(CSCC/C(N)=N/S(N)(=O)=O)cs1 | inactive
O=C(O)CN(CCN(CC(=O)O)CC(=O)O)CCN(CC(=O)O)CC(=O)O | inactive
C[N+](C)(C)CCOC(N)=O | inactive
NCCCNCCSP(=O)(O)O | inactive
CCN(CC)CCOC(=O)c1ccc(N)cc1 | inactive
COc1ccc2cc([C@H](C)C(=O)O)ccc2c1 | inactive
CC(C)(C)NC[C@H](O)COc1nsnc1N1CCOCC1 | inactive
CCN(CC)CCNC(=O)c1ccc(N)cc1 | inactive
NC(=O)c1cnccn1 | inactive
NC(N)=NC(=O)Cc1c(Cl)cccc1Cl | inactive
Cc1cnc(NC(=O)C2=C(O)c3ccccc3S(=O)(=O)N2C)s1 | inactive
Cc1nc2c([nH]1)c(=O)n(C)c(=O)n2Cc1ccco1 | inactive
CCOC(=O)c1cnc2c(cnn2CC)c1NN=C(C)C | inactive
O=C1NCC2(CCN(CCc3ccccc3)CC2)O1 | inactive
CCO/C([O-])=N/c1c[n+](N2CCOCC2)no1 | inactive
CCN(CC)CCNC(=O)c1cc(S(C)(=O)=O)ccc1OC | inactive
NC(=O)N1c2ccccc2C=Cc2ccccc21 | inactive
